PubChem BioAssay
Unmarked numbers belong to inactive results. Rule as the data show it, unless noted: active = inhibition above about 25%; inactive = the rest.

Columns and labels:
[1] = target: Nuclear receptor coactivator 1 (Homo sapiens) (UniProt Q15788); experiment: NCOA1 GAL4-fusion reporter inhibition – cell-based, luminescence, quadruplicate, confirmation (AID 588820;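 active = mean inhibition above 46.68%, the untreated control wells mean plus 3 SD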;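 also: 0% = DMSO wells and 100% = gossypol 36 µM treated wells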); settings: HEK293 GAL4-SRC1 luciferase reporter, at 3.6 µM, active compounds read high
Sequence of Nuclear receptor coactivator 1 (Homo sapiens) (Q15788 whole entry, looked up, the tested form may be a part): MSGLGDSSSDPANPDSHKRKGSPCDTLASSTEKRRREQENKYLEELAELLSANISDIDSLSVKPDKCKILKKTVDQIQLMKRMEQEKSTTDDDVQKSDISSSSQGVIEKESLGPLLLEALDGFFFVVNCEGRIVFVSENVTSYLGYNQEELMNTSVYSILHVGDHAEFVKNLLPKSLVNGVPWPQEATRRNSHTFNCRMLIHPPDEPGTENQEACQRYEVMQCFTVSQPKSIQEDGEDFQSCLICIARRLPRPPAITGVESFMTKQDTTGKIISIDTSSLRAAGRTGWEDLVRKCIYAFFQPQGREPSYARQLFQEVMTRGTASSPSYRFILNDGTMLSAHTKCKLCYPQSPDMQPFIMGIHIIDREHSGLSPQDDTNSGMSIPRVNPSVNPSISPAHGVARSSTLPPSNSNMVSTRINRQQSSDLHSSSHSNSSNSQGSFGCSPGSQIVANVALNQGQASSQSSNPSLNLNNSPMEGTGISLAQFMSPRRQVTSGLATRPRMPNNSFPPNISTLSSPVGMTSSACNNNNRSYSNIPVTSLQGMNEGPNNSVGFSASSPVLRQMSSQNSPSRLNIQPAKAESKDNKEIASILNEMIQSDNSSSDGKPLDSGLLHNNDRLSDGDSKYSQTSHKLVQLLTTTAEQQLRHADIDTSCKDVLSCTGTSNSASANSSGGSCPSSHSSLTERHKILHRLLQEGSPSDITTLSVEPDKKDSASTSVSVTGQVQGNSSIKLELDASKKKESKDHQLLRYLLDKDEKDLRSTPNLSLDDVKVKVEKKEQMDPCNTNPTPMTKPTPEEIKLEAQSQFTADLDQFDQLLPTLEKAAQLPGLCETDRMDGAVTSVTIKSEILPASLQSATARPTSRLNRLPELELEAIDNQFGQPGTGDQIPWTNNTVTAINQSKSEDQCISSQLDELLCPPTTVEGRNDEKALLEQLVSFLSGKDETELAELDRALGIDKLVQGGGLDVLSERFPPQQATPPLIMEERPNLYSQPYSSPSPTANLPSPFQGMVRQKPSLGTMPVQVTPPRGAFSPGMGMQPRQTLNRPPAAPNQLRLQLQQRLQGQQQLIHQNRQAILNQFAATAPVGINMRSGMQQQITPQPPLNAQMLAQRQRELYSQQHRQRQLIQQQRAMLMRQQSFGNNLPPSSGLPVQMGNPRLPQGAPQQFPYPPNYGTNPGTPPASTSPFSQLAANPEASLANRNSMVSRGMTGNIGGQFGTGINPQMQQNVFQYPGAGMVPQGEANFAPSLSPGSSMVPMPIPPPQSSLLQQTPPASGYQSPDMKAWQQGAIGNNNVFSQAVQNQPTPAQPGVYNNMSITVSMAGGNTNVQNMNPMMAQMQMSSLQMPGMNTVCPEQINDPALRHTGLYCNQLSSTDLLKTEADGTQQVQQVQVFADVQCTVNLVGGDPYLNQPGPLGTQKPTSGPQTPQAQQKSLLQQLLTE

[2] = repression of VP16-driven luciferase reporter – cell-based, luminescence, high throughput, counter-screen for SRC1 inhibitor project (AID 588824); settings: cell-based VP16 transactivation luciferase luminescence; at 3.6 µM; active compounds read high

Compound `CCN(CC)S(=O)(=O)c1ccc(NC(=O)c2ccc(N3CCCC3=O)cc2)cc1` has an inhibition [1] of 3.05% and an inhibition [2] of 22.8%.

With `Cc1ccc(O)c(C(=O)c2cnn(C(=O)COc3ccc(Cl)cc3)c2)c1` the inhibition [1] was 23.6% and the inhibition [2] was 4.05%.

In the case of `COc1ccc(CCC(C)NCc2cc(OC)cc(OC)c2)cc1` (centres undefined), the inhibition [1] is reported as -28.3% and the inhibition [2] is reported as -6.4%.

Work on `COc1ccccc1CCNC(=O)CCn1c(=O)c2cccn2c2ccc(F)cc21` yielded an inhibition [1] of -9.66% and an inhibition [2] of -15.2%.

`Cc1ccccc1C(=O)Nc1cc(NC(=O)c2ccccc2C)cc(C(=O)O)c1` gave an inhibition [1] of -14.1% and an inhibition [2] of -11.4%.

`Cc1cccnc1NC(=O)c1cccc(S(=O)(=O)NCc2ccccc2)c1` showed an inhibition [1] of -10.8% and an inhibition [2] of 3%.

With `O=c1[nH]c(CSc2nc3ccccc3o2)nc2c1cnn2-c1ccccc1` the inhibition [1] was -22.6% and the inhibition [2] was 4.42%.

Compound `CCCN(CCC)CCCNC(=O)c1cn(C)c2ccc(S(=O)(=O)N(C)C3CCCCC3)cc2c1=O` has an inhibition [1] of -13.7% and an inhibition [2] of -9.68%.

In the case of `CCOC(=O)C1(Cc2cccc(Cl)c2)CCCN(C(=O)c2ccoc2C)C1` (centres undefined), the inhibition [1] is reported as -4.52% and the inhibition [2] is reported as -3.85%.

`O=C(c1ccccc1)c1sc(Nc2ccc3c(c2)OCO3)nc1-c1ccccc1` gave an inhibition [1] of 13.9% and an inhibition [2] of 18.1%.

Work on `COc1ccc(Nc2nc(-c3cccs3)nc3ccccc23)cc1S(=O)(=O)N1CCOCC1` yielded an inhibition [1] of -30.8% and an inhibition [2] of -9.26%.

With `COc1cc2cc[n+](Cc3ccc([N+](=O)[O-])cc3)cc2cc1OC` the inhibition [1] was -2.4% and the inhibition [2] was -3.17%.
